# Bioassay records: PubChem, National Center for Advancing Translational Sciences (NCATS)
# Pf Dd2 growth = qHTS Primary assay for Inhibitors of Plasmodium falciparum Dd2 growth in vitro. P. falciparum Dd2 growth, SYBR Green, 72 h. Potency, µM (highest dose often 28.9 µM), inactives show at the top dose activity, negative = inhibition, most hits filed as inhibitors. actives 4.3% (n = 120,000); active = well fitted inhibition curve with a large enough effect;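 also: plate controls were DMSO vehicle for no effect and reference drug for full effect; nearly all actives have a fitted effect of over 65% in size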
#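 Infected erythrocytes (Dd2, 0.3% parasitemia, 2.5% hematocrit final) are added to compound in RPMI-1640/Albumax II medium, grown 72 h at 37C in low oxygen, then lysed with saponin/Triton-X containing SYBR Green and read by fluorescence.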
# An asterisk follows results filed as active; i = inactive; ! = a repeat was not active; [ ] = dose if it differs, or a comment. Shown is part of a subset that was picked to be rich in hits. Potency is read from the fitted curve at half-maximal effect.
SMILES,Pf Dd2 growth
Cc1ccc(C(=O)N2CCC(C(NC(=O)C(C)C)C(=O)NCC(C)C)CC2)cc1 (stereo not drawn),i
CC(C)c1cc(NCC2CCCCCN2)nc(N)n1 (stereo not drawn),16%
Cc1ccc(-c2nnc(Nc3ccccc3)c3ccccc23)cc1S(=O)(=O)N1CCN(C)CC1,-11%
COc1ccc(CNC(=O)[C@H]2O[C@H](CCN3CCN(c4ccccc4OC)CC3)CC[C@@H]2O)cc1,i
CC(C)(C)CC(=O)N1CCN2C(=O)c3cc(-c4ccc(Cl)cc4)ccc3NC(=O)[C@H]2C1,-22%
CCCCNC(=O)C1CCN(Cc2nc(-c3ccc(OC)c(OC)c3)oc2C)CC1,-4%
O=C(NCc1nnc2cc(-c3nc(C4CC4)no3)ccn12)c1ccoc1,-22%
CCN1CC2(CCN(C(=O)c3cnc4c(O)cccn4c3=O)CC2)OC1=O,-11%
Cc1nnc2n1CCC(N(C)C(=O)CCc1c[nH]c3ccccc13)CC2 (stereo not drawn),i
Cc1cccc(C(=O)N2C(C(=O)NCC(C)C)COC23CCN(C(=O)c2ccc(F)cc2)CC3)c1 (stereo not drawn),i
O=C(Nc1cccc(F)c1)[C@@H]1C[C@@H](c2ccc(F)cc2)N([S+](=O)([O-])c2ccccc2)C1,-27%
CCc1nc2c(c(-c3ccc(O)cc3)n1)CN(Cc1ccc(F)cc1)CC2,-7%
COc1ccc(-c2nc(S(=O)(=O)c3ccccc3)c(N3CCC(C)CC3)o2)cc1,31%
COc1ccc(-c2cc(N3CCC(NC(=O)Cc4ccccc4OC)CC3)n[nH]2)cc1,-2%
Cc1ccccc1CN1C(=O)c2ccccc2S(=O)c2ccc(C(=O)N3CCOCC3)cc21 (stereo not drawn),i
CCCN(CCC)CCCNC(=O)Cn1ncc2c3ccccc3n(Cc3ccccc3F)c2c1=O,5µM*
CCN(CC)S(=O)(=O)c1ccc(C(=O)NCCSc2c(-c3ccc(F)cc3)[nH]c3ccccc23)cc1,6.3µM*
CCCNC(=O)C1COC2(CCN(C(=O)c3ccco3)CC2)N1C(=O)c1ccc(F)cc1 (stereo not drawn),-7%
Cc1ccc(Nc2c3c(nc4ccccc24)CCC3)cc1F,i
O=C(Nc1ccc(F)cc1)N[C@H]1[C@H](O)[C@@H](N2CCOCC2)[C@@H]2OC[C@H]1O2,5%[44.1 µM]
COC(=O)[C@@H]1Cc2c([nH]c3ccccc23)[C@H]2C[C@@H](NCCCn3ccnc3)C[C@@H](c3cccc(Cl)c3)N21,2.2µM*
Cc1cc(C)cc(NC(=O)C2CCCN2S(=O)(=O)c2cccc3nsnc23)c1 (stereo not drawn),3.2µM*
C=CCn1cc2c3c(cccc31)[C@H](CC(C)C)N[C@H](C(=O)NCc1ccccc1)C2,7.1µM*
COc1cccc(S(=O)(=O)N2CC(F)(F)C[C@H]2c2nnc(C)o2)c1,47%
Cc1cc(C)cc(NC(=O)CCCn2c3ccccc3c(=O)c3ccccc32)c1,10µM*
SMILES,Pf Dd2 growth
Cc1ccc(C(C(=O)NCc2c(C)n[nH]c2C)N(C)C)cc1 (stereo not drawn),1%
COCc1nc2ccccc2n1CCOc1cccc(C)c1,22%
O=C1CCN(C(=O)C2CCN(S(=O)(=O)Cc3cccc(F)c3)CC2)CCCCCCN1,-20%
O=C(CCc1ccnc(N2CCCC2)c1)N1CCN(c2cccc(Cl)c2)CC1,5µM*
O=C(O)c1ccc(CN2Cc3[nH]cnc3C[C@H]2c2nc(-c3ccc(F)cc3)no2)cc1,-23%[44.1 µM]
COCCCNC(=O)c1ccc(Cn2c(=O)c3ccccc3n(Cc3ccc(Cl)cc3)c2=O)cc1,-18%
COC(=O)[C@H]1CN(C(C)=O)CCN1C(C)=O,0%[44.1 µM]
NCCN1C(=O)CO[C@H](c2ccc(NS(=O)(=O)c3ccccc3)cc2)[C@H]1CO,15%[44.1 µM]
COc1ccc(-n2nc(C3CCCN([S+](=O)([O-])c4cccc(C(F)(F)F)c4)C3)[nH]c2=O)cc1 (stereo not drawn),-29%
Cc1cnc(CC2CCN(C(=O)c3ccco3)CC2)n1CC1CC1,i
Cc1ccc(S(=O)(=O)c2cn(C)c3cc(N4CCN(c5ccccc5)CC4)c(F)cc3c2=O)cc1,-24%
C=CCn1cc(CN2CCOC(Cc3cccc(OC)c3)C2)c(C)n1 (stereo not drawn),-24%
Cc1ccc(NC(=O)c2c(C)oc3ccc(O)c(CN4CCCCCC4)c23)cc1,0.63µM*
COc1cccc(CN2CCN3C(=O)N(Cc4ccccn4)C[C@H]3C2)c1,-4%[44.1 µM]
CC(C)CN[C@H]1[C@H](O)[C@@H](N2CCC(Cc3ccccc3)CC2)[C@@H]2OC[C@H]1O2,4µM*
CCC1c2nccn2CCCN1C(=O)Cc1ccc(OC)cc1 (stereo not drawn),7.1µM*
Cc1ccc(-c2cccc(CN3C4CCC3CN(C(C)C)C4)c2)c(C)c1,10µM*
Cc1ccc(-n2cc(CN3CCCCC3C(N)=O)c(-c3cccc(C)c3)n2)cc1 (stereo not drawn),11µM*
COc1ccccc1N1CCN(C(=O)Cn2c(=O)n3nc(-c4cccc(F)c4)nc3c3ccccc32)CC1,30%
Cc1cccc(CN2C[C@]34C=C[C@H](O3)C(C(=O)N(C)Cc3nnc(C)o3)C4C2=O)c1 (stereo partly drawn),12%
COc1ccc(C2(C(=O)N3CCC([C@H]4[C@@H](OC)C(=O)N4C(C)C)CC3)CC2)cc1,-9%
CN1CCC(N2CC[C@@H]3[C@H]2C(=O)NC[C@H](CCC(=O)Nc2ccccc2)N3C)CC1,29%[44.1 µM]
COCCN(C)C[C@@H]1CN(C(=O)c2ccc3c(c2)CCC3)C[C@@H]1CO,-15%
COc1ccc(NC(=O)C(=O)NCCc2ccccc2)cc1OC,28%
O=C(O)C1CCCN(c2cn[nH]c(=O)c2)C1 (stereo not drawn),-7%
SMILES,Pf Dd2 growth
COc1cc(Cl)c(C)cc1NC(=O)CN1c2ccccc2S(=O)(=O)c2ccccc21,-7%
O=C(c1ccc(=O)[nH]c1)N(CC1CCN(Cc2ccccc2F)CC1)CC1CCCO1 (stereo not drawn),i
COC(=O)C1=C(C)N=C2SC=C(CC(=O)NCCc3cccs3)N2C1c1cccc(OC)c1 (stereo not drawn),i
CC(C)CCNC(=O)c1ccc2c(c1)N(C)C(=O)c1ccccc1S2,i
COc1ccc(CCN2C(=O)c3[nH]nc(-c4ccccc4O)c3C2c2ccc(OC)cc2)cc1 (stereo not drawn),10µM*
COc1ccc(-c2cc(C[C@H]3CNCC[C@H]3CC(=O)NCc3cccnc3)no2)cc1,-8%[44.1 µM]
O=C(CCC1CCN(S(=O)(=O)c2cccc(F)c2)CC1)NCCCN1CCCC1=O,-17%
CCC(=O)C1=C(c2cccc([N+](=O)[O-])c2)N(C(=O)CC)n2c(nnc2C2CCCCC2)S1,1.4µM*
CCOC(=O)c1nc(Nc2ccc(C(=O)OCC(C)C)cc2)c2ccccc2n1,11µM*
COc1ccc(-c2nc3c(c(SCc4ccc(Br)cc4)n2)Cc2c(CO)cnc(C)c2O3)cc1,1.1µM*
O=C(O)c1cc(Br)cc(S(=O)(=O)NCc2ccccn2)c1,-2%
NC(=O)CNC(=O)C1=C[C@@H](NC(=O)Nc2ccccc2Br)[C@@H](O)[C@H](O)C1,-5%[44.1 µM]
O=C([C@@H]1C[C@H](F)CN1S(=O)(=O)c1ccc(F)c(F)c1)N1CCCCC1,-16%
COCC1CN(S(=O)(=O)c2ccc3c(c2)OCCO3)CC12CCNCC2 (stereo not drawn),-1%
COc1ccc(C(=O)c2cn(Cc3cccc(C)c3)c3cc4c(cc3c2=O)OCCO4)cc1OC,7.9µM*
COc1ccc(NC(=O)c2ccc(CN3C(=O)NC4(CCOCC4)C3=O)cc2)cc1,-8%
O=C(Cc1ccccc1)N1CCC2(CNc3ccccc3[S+](=O)([O-])N2)C1 (stereo not drawn),i
c1cnc2nc(C3CCNC3)[nH]c2c1 (stereo not drawn),24%[44.1 µM]
C[C@H]1[C@@H]2[C@@H](O)C([C@H](C)C(=O)NCCN3CCOCC3)CC[C@@]2(C)CC[C@@H]1NC(=O)c1cncnc1 (stereo partly drawn),7%
CCOC(=O)C1CCCN(c2nc3c(S(=O)(=O)c4ccc(CC)cc4)nnn3c3ccc(Cl)cc23)C1 (stereo not drawn),-30%
COc1ccc(C2Cn3nnc(C(=O)NCc4cccc(C(F)(F)F)c4)c3CO2)cc1 (stereo not drawn),i
Cn1cc(S(=O)(=O)c2cccc(Cl)c2)c(=O)c2cc(F)c(N3CCCCCC3)cc21,i
O=Cc1ccccc1Oc1ccc(F)c(Cl)c1,-6%[44.1 µM]
COc1ccc(CN2C(=O)[C@@H]3C[C@@H](CN3Cc3ccccc3Cl)Oc3ccccc32)cc1,-40%
Cc1ccc(Cn2c(=O)n(CC3CCC(C(=O)N4CCOCC4)CC3)c(=O)c3sccc32)cc1 (stereo not drawn),-7%
